Source: PubChem BioAssay (Tox21)
Results filed as inconclusive are left out. Active and inactive are the calls of the source. Unless noted, calls follow the shape of the dose curve; as a rule, active = well fitted curve in the direction sought with a large enough effect in the repeat runs; inconclusive = weak or mixed curves; inactive = no such curve, though single readings can be large; an effect the other way counts as inactive or inconclusive.

Columns and labels:
[1] = qHTS assay for small molecules that induce genotoxicity in human embryonic kidney cells expressing luciferase-tagged ATAD5 (AID 651632); also: nearly all actives have a fitted effect of over 15% in size
Outline: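 A rise in luciferase signal from ATAD5-tagged HEK293T cells marks genetic stress. Cells were exposed to compounds for 16 hr at 37C, 5% CO2, then luciferase was quantified after a 30 min room-temperature incubation with Amplite.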

[2] = qHTS assay for small molecule agonists of the p53 signaling pathway - cell viability (AID 651633; calls by dose curve;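 also: p53RE-bla HCT reporter cells with a stable beta-lactamase p53 reporter; series mostly up to about 83 µM; nearly all actives have a fitted effect of over 30% in size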)
Outline: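 p53RE-bla cells were treated with compound for 16 hours at 37 C. Cytotoxicity was then measured as CellTiter-Glo luminescence after 30 min at room temperature.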

[3] = qHTS assay for small molecules that induce genotoxicity in human embryonic kidney cells expressing luciferase-tagged ATAD5 - cell viability (AID 651634; calls by dose curve; also: nearly all actives have a fitted effect of over 25% in size)
Outline: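 Cytotoxicity counter-readout: after 15.5 hr compound treatment at 37C, live-cell protease activity in ATAD5-luciferase HEK293T cells measured by CellTiter-Fluor fluorescence, 30 min development at 37C.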

[4] = qHTS assay for small molecule disruptors of the mitochondrial membrane potential - cell viability (AID 720634; calls by dose curve;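 also: human HepG2 liver cancer cells; series mostly up to about 83 µM; nearly all actives have a fitted effect of over 20% in size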)
Outline: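 Cytotoxicity was quantified from ATP content by CellTiter-Glo luminescence in the same wells as the MMP dye read-out. HepG2 (2,000 cells/well) were plated overnight and exposed to compounds for 1 hr at 37 C.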

[5] = qHTS assay to test for compound auto fluorescence at 590 nm (red) in HepG2 cells (AID 720674)
Outline: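 Fluorescence at 590 nm emission following 540 nm excitation was recorded from HepG2 wells one hour after compound transfer, with DMSO-only wells as vehicle and Rose Bengal sodium equivalency as the scale.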

[6] = qHTS assay to test for compound auto fluorescence at 535 nm (green) in HepG2 cells (AID 720675)
[7] = qHTS assay to test for compound auto fluorescence at 460 nm (blue) in HEK293 cells (AID 720678)
Outline: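 HEK293 cells (2,000 per well, medium with 10% dialyzed FBS) attached for 4-5 hr at 37C, then received compound and stood overnight at 37C, 5% CO2. Blue fluorescence was read at Ex/Em 405/460 nm and expressed relative to triamterene.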

[8] = qHTS assay to test for compound auto fluorescence at 590 nm (red) in HEK293 cells (AID 720679)
Outline: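 HEK293 cells (2,000/well, medium with 10% dialyzed FBS) attached for 4-5 hr at 37C, received 23 nL compound and were incubated overnight at 37C, 5% CO2. Red fluorescence was then read at 540/590nm Ex/Em, referenced to Rose Bengal sodium.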

[9] = qHTS assay to test for compound auto fluorescence at 535 nm (green) in HEK293 cells (AID 720680)
[10] = qHTS assay to test for compound auto fluorescence at 460 nm (blue) in HEK293 cell free culture (AID 720681)
Outline: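 Compounds were added to cell-free DMEM with 10% FBS and fluorescence read directly. The blue channel used 405 nm excitation and 460 nm emission, with triamterene as the reference fluorophore.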

[11] = qHTS assay to test for compound auto fluorescence at 535 nm (green) in HEK293 cell free culture (AID 720682)
Outline: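 No cells present: wells hold DMEM supplemented with 10% FBS, into which compound or vehicle is pinned. Green emission is then recorded (485 nm excitation, 535 nm emission) and scaled to fluorescein.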

[12] = qHTS assay to test for compound auto fluorescence at 590 nm (red) in HEK293 cell free culture (AID 720683)
Outline: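 Cell-free wells of DMEM with 10% FBS received compound, and intrinsic fluorescence was read at excitation/emission 540/590 nm. Values expressed as equivalence to Rose Bengal sodium.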

[13] = qHTS assay to test for compound auto fluorescence at 590 nm (red) in HepG2 cell free culture (AID 720684)
Outline: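 Auto fluorescence equivalency versus Rose Bengal sodium, red channel Ex/Em 540/590 nm; compounds in cell-free MEM/10% FBS; DMSO vehicle control.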

[14] = qHTS assay to test for compound auto fluorescence at 460 nm (blue) in HepG2 cell free culture (AID 720685)
Outline: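 Cell-free plates of MEM plus 10% FBS received 23 nL compound or DMSO vehicle; blue-channel (405/460 nm) intensity scored against triamterene as reference fluorophore.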

[15] = qHTS assay to test for compound auto fluorescence at 535 nm (green) in HepG2 cell free culture (AID 720686)
[16] = qHTS assay to test for compound auto fluorescence at 460 nm (blue) in HepG2 cells (AID 720687)
Outline: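 HepG2 cells in MEM with 10% FBS, attached overnight at 37 C, were exposed to compound or DMSO for 1 hr at 37 C, 5% CO2. Blue fluorescence was read at 405/460 nm, with triamterene as reference fluorophore.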

[17] = biological target: Glucocorticoid receptor (Homo sapiens) (UniProt P04150); test: qHTS assay to identify small molecule antagonists of the glucocorticoid receptor (GR) signaling pathway (AID 720692; active = well fitted inhibition curve with a large enough effect in the signal ratio in the repeat runs, not every such curve was filed as active; the % refers to the signal ratio)
Outline: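 Inhibition of dexamethasone-driven (5 nM final) beta-lactamase expression was measured in GRE-reporter HeLa cells over 18 h at 37C. Fluorescence was read after 2 h with the B/G FRET substrate at room temperature.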

[18] = qHTS assay for small molecule disruptors of the mitochondrial membrane potential (AID 720635)
Outline: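 HepG2 cells exposed to compound 1 hr at 37C, then Mito-MPS dye 30 min. Ratio read of aggregate (540/590 nm) versus monomer (490/535 nm) fluorescence.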

[19] = biological target: Glucocorticoid receptor (Homo sapiens) (UniProt P04150); test: qHTS assay to identify small molecule agonists of the glucocorticoid receptor (GR) signaling pathway (AID 720691; active = well fitted activation curve with a large enough effect in the signal ratio in the repeat runs, not every such curve was filed as active; the % refers to the signal ratio)
Outline: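 Agonist-mode qHTS in HeLa cells stably expressing a glucocorticoid-response-element beta-lactamase reporter. Fluorescence intensity read with FRET substrate (2 h, room temperature) after 18 h compound treatment at 37 C.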
% is scaled to controls: 0 for no effect and ±100 for the full control effect.

Chain of Glucocorticoid receptor (Homo sapiens) (P04150 whole entry, looked up): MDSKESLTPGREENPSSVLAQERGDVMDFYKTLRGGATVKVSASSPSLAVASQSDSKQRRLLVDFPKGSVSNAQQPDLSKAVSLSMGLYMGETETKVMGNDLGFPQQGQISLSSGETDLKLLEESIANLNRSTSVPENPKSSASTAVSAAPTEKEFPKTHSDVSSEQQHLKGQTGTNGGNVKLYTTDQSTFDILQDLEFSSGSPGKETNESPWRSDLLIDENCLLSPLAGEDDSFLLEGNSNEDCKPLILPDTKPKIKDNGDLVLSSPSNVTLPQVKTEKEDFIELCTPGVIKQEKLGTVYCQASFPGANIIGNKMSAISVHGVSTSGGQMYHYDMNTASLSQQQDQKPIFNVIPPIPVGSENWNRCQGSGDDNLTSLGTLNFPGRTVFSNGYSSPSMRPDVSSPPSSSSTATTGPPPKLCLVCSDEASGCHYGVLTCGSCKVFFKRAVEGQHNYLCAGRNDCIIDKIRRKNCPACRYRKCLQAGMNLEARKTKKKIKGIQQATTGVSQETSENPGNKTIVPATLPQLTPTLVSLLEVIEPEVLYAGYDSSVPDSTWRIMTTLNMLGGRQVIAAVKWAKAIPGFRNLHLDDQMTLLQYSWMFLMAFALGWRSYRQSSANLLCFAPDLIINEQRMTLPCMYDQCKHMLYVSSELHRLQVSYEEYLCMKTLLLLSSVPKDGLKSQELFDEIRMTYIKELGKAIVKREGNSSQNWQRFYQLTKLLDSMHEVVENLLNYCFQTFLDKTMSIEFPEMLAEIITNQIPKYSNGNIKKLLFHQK

OC[C@H]1O[C@@H]2O[C@H]3[C@H](O)[C@@H](O)[C@@H](O[C@H]4[C@H](O)[C@@H](O)[C@@H](O[C@H]5[C@H](O)[C@@H](O)[C@@H](O[C@H]6[C@H](O)[C@@H](O)[C@@H](O[C@H]7[C@H](O)[C@@H](O)[C@@H](O[C@H]8[C@H](O)[C@@H](O)[C@@H](O[C@H]9[C@H](O)[C@@H](O)[C@@H](O[C@H]1[C@H](O)[C@H]2O)O[C@@H]9CO)O[C@@H]8CO)O[C@@H]7CO)O[C@@H]6CO)O[C@@H]5CO)O[C@@H]4CO)O[C@@H]3CO
inactive: Potency [1] | Potency [2] | Potency [3] | Potency [4] | outcome [5] | outcome [6] | Potency [7] | outcome [8] | outcome [9] | Potency [10] | outcome [11] | outcome [12] | outcome [13] | Potency [14] | outcome [15] | Potency [16] | Potency [17]

CCN(CC)C(=O)c1ccc(O)c(OC)c1
inactive: Potency [1] | Potency [2] | Potency [3] | Potency [4] | Potency [18] | outcome [6] | Potency [7] | outcome [8] | outcome [9] | Potency [10] | outcome [11] | outcome [12] | outcome [13] | Potency [14] | outcome [15] | Potency [16] | Potency [19] | Potency [17]

C=C[Si](OC)(OC)OC
inactive: Potency [1] | Potency [2] | Potency [3] | Potency [4] | Potency [18] | outcome [6] | Potency [7] | outcome [8] | outcome [9] | Potency [10] | outcome [11] | outcome [12] | outcome [13] | Potency [14] | outcome [15] | Potency [16] | Potency [19] | Potency [17]

CCCCCCCCCCCCCCC
inactive: Potency [1] | Potency [2] | Potency [3] | Potency [4] | Potency [18] | outcome [5] | outcome [6] | Potency [7] | outcome [8] | outcome [9] | Potency [10] | outcome [11] | outcome [12] | outcome [13] | Potency [14] | outcome [15] | Potency [16] | Potency [19] | Potency [17]

Nc1cc(N)cc(C(=O)O)c1
inactive: Potency [1] | Potency [2] | Potency [3] | Potency [4] | Potency [18] | outcome [5] | outcome [6] | outcome [8] | outcome [9] | Potency [10] | outcome [11] | outcome [12] | Potency [14] | outcome [15] | Potency [16] | Potency [19] | Potency [17]

CC1CCN(CCCC(=O)c2ccc(F)cc2)CC1
inactive: Potency [1] | Potency [2] | Potency [3] | Potency [4] | Potency [18] | outcome [5] | outcome [6] | Potency [7] | outcome [8] | outcome [9] | Potency [10] | outcome [11] | outcome [12] | outcome [13] | Potency [14] | outcome [15] | Potency [16] | Potency [17]

COc1cc(C)cc(O)c1
inactive: Potency [1] | Potency [2] | Potency [3] | Potency [4] | Potency [18] | outcome [6] | Potency [7] | outcome [8] | outcome [9] | Potency [10] | outcome [11] | outcome [12] | outcome [13] | Potency [14] | outcome [15] | Potency [16] | Potency [19]

C=C(C)[C@@H]1CCC2=CC(=O)C[C@@H](C)[C@]2(C)C1
inactive: Potency [1] | Potency [2] | Potency [3] | Potency [4] | outcome [5] | outcome [6] | Potency [7] | outcome [8] | outcome [9] | Potency [10] | outcome [11] | outcome [12] | Potency [14] | outcome [15] | Potency [16]

COC(=O)c1ccc(C(=O)OC)c(C(=O)OC)c1
inactive: Potency [1] | Potency [2] | Potency [3] | Potency [4] | Potency [18] | outcome [5] | outcome [6] | Potency [7] | outcome [8] | outcome [9] | Potency [10] | outcome [11] | outcome [12] | outcome [13] | Potency [14] | outcome [15] | Potency [16] | Potency [19] | Potency [17]

NCC[C@H](O)C(=O)N[C@@H]1C[C@H](N)[C@@H](O[C@H]2O[C@H](CN)[C@@H](O)[C@H](O)[C@H]2O)[C@H](O)[C@H]1O[C@H]1O[C@H](CO)[C@@H](O)[C@H](N)[C@H]1O
inactive: Potency [1] | Potency [2] | Potency [3] | Potency [4] | Potency [18] | outcome [5] | outcome [6] | Potency [7] | outcome [8] | outcome [9] | Potency [10] | outcome [12] | Potency [14] | outcome [15] | Potency [16] | Potency [19] | Potency [17]

CC(C)CCOC(=O)CC(C)C
inactive: Potency [1] | Potency [2] | Potency [3] | Potency [4] | outcome [5] | outcome [6] | Potency [7] | outcome [8] | outcome [9] | Potency [10] | outcome [11] | outcome [12] | outcome [13] | Potency [14] | outcome [15] | Potency [16] | Potency [19]

C#CC(O)C(CC)CCCC (centres undefined)
inactive: Potency [1] | Potency [2] | Potency [3] | Potency [4] | outcome [5] | outcome [6] | Potency [7] | outcome [8] | outcome [9] | Potency [10] | outcome [11] | outcome [12] | Potency [14] | outcome [15] | Potency [16]

c1ccc(CCCc2ccccn2)cc1
inactive: Potency [1] | Potency [2] | Potency [3] | Potency [4] | outcome [5] | outcome [6] | Potency [7] | outcome [8] | outcome [9] | Potency [10] | outcome [11] | outcome [12] | outcome [13] | Potency [14] | outcome [15] | Potency [16]

C1CCCCCCCCCCC1
inactive: Potency [1] | Potency [2] | Potency [3] | Potency [4] | fluorescence, relative to Rose Bengal [5] -0.0148% [at 18.6 µM] | fluorescence, % of fluorescein control [6] -0.001% [at 18.6 µM] | fluorescence, % of triamterene [7] -0.115% [at 18.6 µM] | fluorescence, % of fluorescent control [8] -0.0949% [at 18.6 µM] | fluorescence, % of fluorescein [9] 0.0284% [at 18.6 µM] | fluorescence, % of fluorescent control [10] -0.122% [at 18.6 µM] | activity change [11] 0.0049% [at 18.6 µM] | fluorescence, % of fluorescent control [12] -0.0432% [at 18.6 µM] | fluorescence, % of Rose Bengal [13] -0.141% [at 18.6 µM] | fluorescence, % of fluorescent control [14] -0.102% [at 18.6 µM] | fluorescence, % of fluorescein control [15] -0.0289% [at 18.6 µM] | fluorescence, % of fluorescent control [16] -0.112% [at 18.6 µM]
